The sample as a whole holds a higher share of hits than the screen did.
Pf Dd2 inh: qHTS Primary assay for Inhibitors of Plasmodium falciparum Dd2 growth in vitro; P. falciparum Dd2 growth, SYBR Green, 72 h; Potency, µM (series often up to 28.9 µM), most hits filed as inhibitors; hit rate 4.3% among 120,000; active = well fitted inhibition curve with a large enough effect; also: nearly all actives have a fitted effect of over 65% in size
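Infected erythrocytes (Dd2, 0.3% parasitemia, 2.5% hematocrit final) are added to compound in RPMI-1640/Albumax II medium, grown 72 h at 37C in low oxygen, then lysed with saponin/Triton-X containing SYBR Green and read by fluorescence.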
Numbers stand for hits; 0 = inactive; ! = not active in a repeat; [ ] = remark or other dose.

SMILES	Pf Dd2 inh
COc1ccc(C(CNC(=O)COc2cc(C)cc(C)c2)N2CCOCC2)cc1 (stereo not drawn)	0
CN(C)c1ccc(CN2CCC3(Cc4ccccc4NC3=O)C2)cc1 (stereo not drawn)	10µM
CCn1cc2nc(SCc3cccc(Cl)c3)n(Cc3ccc(C)cc3)c(=O)c2n1	0
Cc1ccccc1C(=O)Nc1nnc(S(=O)(=O)N2c3ccccc3CC2C)s1 (stereo not drawn)	0
Cc1oc2c(c1C(=O)NCCN(C)C)CN(CCc1ccccc1)CC2	0
CCOC(=O)c1[nH]ncc1CN1CCN2C(=O)CNC(=O)C2C1 (stereo not drawn)	0
COc1ccc(CNC(=O)c2cc3c(N4CCSCC4)nc(C)cn3n2)c(OC)c1	0
COC[C@@H]1CN(C(=O)c2ccc(OC)c(F)c2)C[C@H]1C(N)=O	0
CCc1ccc(NC(=O)CN(c2ccc(C)cc2)S(=O)(=O)c2c(C)nn(C)c2C)cc1	0
COC(=O)c1ccc(Cl)cc1NC(=O)N1CCC(CN2CCCC2)CC1	0
O=C(c1ccco1)N1CCC(Oc2cccc(F)c2)C1 (stereo not drawn)	0
O=C(N[C@H]1C[C@@H](CO)N(CCc2ccccc2)C1)c1cccnc1	0
COC(=O)COCC(=O)NC[C@@H]1C=C(C)[C@H](CC(=O)NCc2ccc(F)cc2)C[C@H]1C(C)C	0
COCCOC1CCOC2(CCN(C(=O)COc3ccccc3)CC2)C1 (stereo not drawn)	11µM
CCOc1ccc(Nc2oc(/C=C/c3ccc(OC)c(OC)c3)nc2C#N)cc1	0
CCOc1ccc(NC(=O)Cn2nc(Cc3cccnc3)c3ccccc3c2=O)cc1	0
CC1=C[C@@H](CNC(=O)CC2(CC(=O)O)CCCC2)[C@H](C(C)C)C[C@H]1Cc1nc2ccccc2n1C	0
CC(C)c1ccc(S(=O)(=O)c2nnn3c2nc(N2CCN(C)CC2)c2sccc23)cc1	0
COCCNC(=O)c1cc(C2CC2)nc2c1c(C1CCCN1)nn2C (stereo not drawn)	0
COc1cccc(C(=O)N2CCC(c3nc(C4CCOC4)no3)CC2)c1 (stereo not drawn)	0
CCN1c2cc(C(=O)Nc3ccc(Cl)c(C)c3)ccc2C(=O)N2CCCCCC21 (stereo not drawn)	6.31µM
OC1(c2csc(CN3CCc4ccccc4C3)n2)CCN(Cc2ccccc2F)CC1	0
COc1ccccc1CCC(=O)Nc1ccc(-c2nnc3n2CCCC3)cc1	0
CCOc1ccccc1C(=O)Nc1cccc(-c2nnc3n2CCCC3)c1	5.01µM
c1cc(-c2nc(-c3ccc(OC4CNC4)cc3)no2)ccn1	4µM
SMILES	Pf Dd2 inh
CCCn1ccc2oc(C)c(C(=O)N3CCN(c4ccc(OC)cc4)CC3)c2c1=O	0
CN1CCCCCC(O)c2cc(C(=O)N3CCN(C4CCCCC4)CC3)ccc21 (stereo not drawn)	0
O=C1N[C@@H]2CCN(C(=O)C3CCCCC3)[C@@H]2C(=O)N1c1ccc(Oc2ccccc2)cc1	0
Cc1ccc(CNC(=O)N2C[C@@H](F)C[C@H]2C(=O)N2CCCCC2)cc1	0
CCc1ncc(-c2ccccc2)[nH]1	0
COc1ccc(-c2ccc3ncc(Nc4ccccc4C)n3n2)cn1	5.6µM
CCc1noc([C@@H]2CC(F)(F)CN2S(=O)(=O)c2cccnc2)n1	0
CCc1ccc(NCc2cccn2-c2nnc(N3CCCCCC3)s2)cc1	0
CN1[C@@H](CCC(=O)N2CCC(O)CC2)CNC(=O)[C@@H]2[C@H]1CCN2Cc1ccc(S(C)(=O)=O)cc1	0
CCOCC(=O)N1CCn2nc(Cc3ccccc3)cc2C1	0
COc1ccc2cc(CN3CCC(OC)CC3)c(-c3cccc(C)c3)nc2c1	10µM
Cc1ccc(CNC(=O)CN2C(=O)NC(c3ccccc3Cl)C3=C2COC3=O)cc1 (stereo not drawn)	0
CCC1Oc2ccc(NC(=O)c3ccc4c(c3)OCO4)cc2CN(Cc2ccccc2)C1=O (stereo not drawn)	0
O=C(C[C@H]1NC(=O)c2ccccc2NC1=O)Nc1cccc2[nH]ccc12	0
CC(=O)Nc1ccc(C)cc1S(=O)(=O)NCCn1c(C)cnc1C1CCC1	0
CCN(CC)c1cc(CCC(=O)NCCCN2CCN(C)CC2)ccn1	0
NC(=O)Cn1ccc2cc(OCC3CCN(C(=O)COc4ccccc4)CC3)cnc21	0
O=C(NC1CCCC1)N1CCCCC1c1nc(-c2cnccn2)n[nH]1 (stereo not drawn)	0
Cc1ccc(-n2nc(C)c([C@@H]3C=C[C@@H](NC(=O)c4cccs4)C3)c2C)cc1Cl	11µM
COCC(=O)NCCC1CCN(C(=O)Nc2ccc(F)cc2)CC1	0
CC1=C[C@@H](CNC(=O)Cn2cnnn2)[C@H](C(C)C)C[C@H]1Cc1nc2ccccc2n1C	10µM
C=CC[C@@H]1CC=C[C@@H](C)N1C(=O)c1cc(OC)ccc1OC1CCN(C(=O)C2CC2)CC1	0
COc1ccc(C[C@H](NC(=O)C2=C[C@@H](NC(=O)Nc3ccccc3Br)[C@@H](O)[C@H](O)C2)C(N)=O)cc1	0
O=C(Cc1ccccc1)N1CCC2(CC1)CN(c1ccncn1)CC2CO (stereo not drawn)	0
CC1CCN(C(=O)CSc2nnc(-c3ccccc3Cl)o2)CC1	0
SMILES	Pf Dd2 inh
Cc1c(C#N)c2ccccc2n1CC(=O)NC1CCOC2(CCOCC2)C1 (stereo not drawn)	0
COCc1cc(C[C@@H]2C[C@H](NCc3cccnc3)C2(C)C)no1	0
COc1ccc(OC2CN(C(=O)c3ccc(OC)cc3)C2)cc1	0
COc1ccc(C(=O)N2CCCC3(C2)C(=NC2CCCCC2)NC(=O)N3c2cc(F)cc(F)c2)cc1 (stereo not drawn)	0
c1cc2nc(C3CCN(C4CCCCC4)C3)[nH]c2cn1 (stereo not drawn)	0
CCN1CCC(CCNC(=O)C2CCCN(Cc3ccncc3)CCC(=O)NCC2)CC1 (stereo not drawn)	0
CCc1cn(C[C@@H](C(=O)O)N(CC)CC)c(=O)[nH]c1=O	0
COCCOC1CCN(S(=O)(=O)c2c(C)noc2C)CC1	0
O=C(C1CC1)N1CCC2(C1)C(=O)N(CCc1ccccc1)c1ccccc12 (stereo not drawn)	6.31µM!
Cn1ccnc1C(=O)N1CCCCCNC(=O)[C@H]2C[C@H](C(=O)N3CCc4ccccc4C3)C[C@H]21	0
CCc1nc2c(c(-c3ccc(Cl)cc3)n1)CN(C(C)=O)CC2	0
COc1ccc(-c2cnc3n[nH]c(-c4ccccc4)c3n2)cc1	0
CC(=O)N1CCc2c(sc3c2c(=O)n(-c2ccccc2)c(=O)n3CC(=O)c2ccccc2)C1	0
CC(=O)N1CCC2(C1)C(=O)N(CCc1ccccc1)c1ccccc12 (stereo not drawn)	0
COc1cccc(-c2cc(-c3ccccc3)nc3c(C)noc23)c1	14µM
CCN(CC)c1cc(CCC(=O)NCCN(C)C2CCCCC2)ccn1	1.6µM
CCc1ccc2nc(N(Cc3cccnc3)C(=O)c3cccs3)sc2c1	3.2µM
CC(C)NC(=O)c1ccc(CC2CCN(C)CC2)cc1	0
COc1ccc(-c2nn3c(=O)cc(CN4CCN(C(=O)COc5ccc(F)cc5)CC4)nc3s2)cc1	0

High-throughput results from PubChem BioAssay.
